Data on 12 molecules can be found in PubChem BioAssay.

A short description of experiment [1]: circadian clock period modulators, cell-based, LOPAC library, luminescence reporter (AID 2774).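 Also: values are relative to mean of DMSO wells on each plate.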 To be noted: circadian reporter cells, at 7 µM, actives lie on both sides.
Experiment [2] concerns Hepatitis C virus NS3 helicase. The experiment is described as follows: HCV NS3 helicase inhibitors, primary screen, biochemical, fluorescence polarization, LOPAC1280 library (AID 687035; in the data active = inhibition above about 37%). The settings on record: Purified HCV NS3 helicase, Cy5-dT15 ssDNA binding fluorescence polarization; stronger effect = higher value; concentration not given here.
Experiment [3] in a line: Cy5 fluorescence quenching or enhancement artefacts, artefact control for HCV NS3 helicase inhibitor project, biochemical, LOPAC1280 (AID 687037). To be noted: Cy5-DNA-NS3h complex fluorescence interference counterscreen.
Experiment [4] in a line: growth inhibition of DIPG glioma cells, dose response, cell-based, SU-DIPG-XIII, MIPE4.0, CellTiter-Glo, qHTS (AID 1347061; cut-off not given, nearly all actives have AC50 up to about 37 µM;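 also: cells exposed to compound for 48 hours before readout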). The settings on record: SU-DIPG-XIII viability, CellTiter-Glo ATP luminescence. In general terms: ATP-based viability assays read luminescence as a measure of living cells.
Experiment [5] in a line: phospholipid biosynthesis inhibitors in animal cells, primary screen, cell-based, LOPAC library, screen 4 (AID 1347384). To be noted: phospholipid biosynthesis inhibition screen, at 10 µM.
Experiment [6] is described as follows: polyglutamine-triggered caspase-3 activation inhibitors, cell-based (AID 1583). The settings on record: polyglutamine-induced caspase-3 activation, cell assay; stronger effect = higher value;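 tested at 10 µM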.
The nature of experiment [7]: suppressors of polyQ aggregation in yeast, 75Q-TubU reporter (AID 1593). To be noted: Yeast 75Q polyglutamine aggregation reporter.
The nature of experiment [8]: rescue of polyQ-huntingtin neuronal dysfunction in worms, whole organism, C. elegans mechanosensory neurons, N-terminal huntingtin (AID 1599). The settings on record: touch response, stronger effect = higher value.
Experiment [9] is described as follows: inhibitors of mitochondrial cytochrome c release, biochemical, purified mitochondria (AID 1603).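 Also: mouse liver mitochondria challenged with calcium chloride; signal normalized to the plate average as 100%.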 To be noted: stronger effect = lower value.
Experiment [10] in a line: inhibitors of polyQ protein aggregation (AID 1604). The settings on record: polyglutamine-induced protein aggregation inhibition assay; stronger effect = higher value; tested at 2.5 µM.
Experiment [11] can be described thus: enhancers of glutamate uptake in motor neurons, MN-1 cell line (AID 1612).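 Also: tested at 1 µM final; 0% = mean of DMSO vehicle wells on each plate; positive means more glutamate uptake than control and negative means less.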 To be noted: MN-1 motor neuron cells, stronger effect = higher value.
The nature of experiment [12]: suppressors of polyglutamine aggregation in yeast, 75Q-TubH (AID 1616). The settings on record: S. cerevisiae 75Q-TubH polyglutamine aggregation suppression; stronger effect = higher value.
Experiment [13] is described as follows: growth inhibition of DIPG glioma cells, dose response, cell-based, SU-DIPG-XVII, MIPE5.0, CellTiter-Glo, qHTS (AID 1347060; cut-off not given, nearly all actives have AC50 up to about 26 µM;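 also: cells exposed to compound for 48 hours before viability readout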). The settings on record: SU-DIPG-XVII viability, CellTiter-Glo ATP luminescence.
Experiment [14] can be described thus: reducers of polyQ inclusions in PC12 cells, cell-based, NGF-treated PC12, GFPQ80 (AID 1614).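 Also: lower means fewer inclusions and 0 means no inclusions at all.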 The settings on record: PC12 NGF-treated GFP-polyQ80 inclusion reduction.

Records with an inconclusive call do not appear. For some assays here: Entries with a potency or affinity are not part of this list. Calls of active or inactive are those of the source. Unless noted, no rule for the calls is given here.

By inhibition is commonly meant the drop in the measured response relative to a control, in per cent. Take `CC(C)(Oc1ccc(C2CC2(Cl)Cl)cc1)C(=O)O` (stereo unspecified): the period change in experiment [1] is 0.045 h (inactive). Besides, the inhibition in experiment [2] was -1% (inactive). For the same molecule, in experiment [3], the fluorescence ratio (interference) is 1 (inactive). In addition, the outcome in [4] and in experiment [5] was inactive.
By AC50 is commonly meant the concentration giving half of the maximal activity seen. In the case of `COc1cc2c(c(OC)c1OC)-c1ccc(OC)c(=O)cc1[C@@H](NC(C)=O)CC2`, the inhibition in experiment [6] was -76.8%; in experiment [2], -1% (inactive). This molecule showed a score in experiment [7] of 1.26. The molecule also returned a rescue above control in [8] of -5.06. Besides, the cytochrome c release ratio in experiment [9] was determined as 0.87. The molecule further displayed an inhibition of aggregation in experiment [10] of 97.2%. The glutamate uptake change in experiment [11] was -10.3%. This molecule came in with an aggregation suppression score in experiment [12] of 1.64. In experiment [1], the period change is -0.41 h (inactive). Moreover, the fluorescence ratio (interference) in [3] was 1 (inactive). In experiment [13], the AC50 is 29.5 nM (active). Also, the result in [5] was inactive.
In the case of `Clc1ccc(Cn2c(CN3CCCC3)nc3ccccc32)cc1`, in experiment [1], the period change was 0.175 h (inactive). Also, the inhibition in experiment [2] was 0% (inactive). Further, in experiment [3], the fluorescence ratio (interference) is 1 (inactive). Besides, the molecule was called inactive in experiment [5].
Taken in the same sequence, the figures for `NCCCNCCSP(=O)(O)O` were -0.025 h (inactive), -3% (inactive), 1 (inactive) and “inactive”.
Take `CN(C(=O)CN(CCO)CC(=O)N(C)C(C)(C)Cc1ccccc1)C(C)(C)Cc1ccccc1`: in experiment [6], the inhibition was -62.8%. This molecule also returned a score in [7] of 1.1. This molecule also returned a rescue above control in experiment [8] of 0. Besides, in [9], the cytochrome c release ratio is 5.27. Besides, in [10], the inhibition of aggregation turned out to be 66.7%. For the same molecule, in experiment [11], the glutamate uptake change was -0.7%. The molecule further came in with an aggregation suppression score in experiment [12] of 1.14.
Regarding `C[C@@H](O)[C@H]1C(=O)N2C(C(=O)O)=C(SCCN=CN)C[C@H]12`, in [2], the inhibition is -1% (inactive). Moreover, in experiment [3], the fluorescence ratio (interference) was 1 (inactive). The molecule was called inactive in experiment [5].
Turning to `N=C(N)N1CCc2ccccc2C1`, the molecule was classed as inactive in experiment [5].
Turning to `CC(=O)Oc1cc(C(C)C)c(OCCN(C)C)cc1C`, the period change in experiment [1] is -0.155 h (inactive). The inhibition in experiment [2] is -6% (inactive). Besides, the fluorescence ratio (interference) in [3] was 1 (inactive). Also, the molecule was classed as inactive in [5].
Consider `CNCCc1ccccn1`, for which the inhibition in experiment [6] was determined as 24.5%. In [7], this molecule displayed a score of 1.2. Also, in experiment [8], the rescue above control is -9.72. In addition, in [9], the cytochrome c release ratio came to 0.91. In experiment [10], this molecule displayed an inhibition of aggregation of 75.9%. For the same molecule, in experiment [11], the glutamate uptake change is -5.29%. The inclusion score in experiment [14] was 2. The molecule further had an aggregation suppression score in experiment [12] of 1.84.
For `CN(C)CC/C=C1\c2ccccc2Sc2ccc(Cl)cc21`, the inhibition in [6] came to 3.29%. In [7], this molecule had a score of 0.95. For the same molecule, in experiment [8], the rescue above control was determined as 0. For the same molecule, the cytochrome c release ratio in experiment [9] turned out to be 1.06. Moreover, the inhibition of aggregation in [10] worked out at 59.1%. For the same molecule, the glutamate uptake change in experiment [11] amounted to 14.9%. This molecule also registered an aggregation suppression score in experiment [12] of 0.956.
Consider `CC(=O)N[C@@H](CC(C)C)C(=O)O`, for which the inhibition in [6] was determined as 23.7%. This molecule also registered a score in experiment [7] of 0.82. For the same molecule, the rescue above control in experiment [8] was 14.2. Moreover, the cytochrome c release ratio in experiment [9] amounted to 1.03. The inhibition of aggregation in experiment [10] came to 74.7%. The glutamate uptake change in experiment [11] came out at 2.89%. In addition, the inclusion score in [14] was 2. In experiment [12], this molecule returned an aggregation suppression score of 0.909.
Take `Cc1c(N)c(=O)n(-c2ccccc2)n1C`: the inhibition in experiment [6] amounted to 13.4%. In [7], this molecule gave a score of 1.65. Further, the rescue above control in [8] is -0.44. For the same molecule, in experiment [9], the cytochrome c release ratio was determined as 0.9. For the same molecule, in [10], the inhibition of aggregation is 81.5%. Further, the glutamate uptake change in experiment [11] is -10.8%. The molecule also yielded an inclusion score in [14] of 1. The molecule further showed an aggregation suppression score in experiment [12] of 1.31.
